According to PubChem BioAssay (NCATS):
Results filed as inconclusive are left out. Entries that show only a call come without a potency. The source made the active and inactive calls. Calls come from the whole dose curve; as a rule, active = well fitted curve in the direction sought with a large enough effect in the signal ratio; inconclusive = small, poorly fitted or top-dose-only effect, or a change in a side signal; inactive = no such curve, though single readings can be large or run the other way; the % refers to the signal ratio.

Biological target: Tumor necrosis factor (Homo sapiens) (UniProt P01375)
Sequence (P01375 whole entry, looked up): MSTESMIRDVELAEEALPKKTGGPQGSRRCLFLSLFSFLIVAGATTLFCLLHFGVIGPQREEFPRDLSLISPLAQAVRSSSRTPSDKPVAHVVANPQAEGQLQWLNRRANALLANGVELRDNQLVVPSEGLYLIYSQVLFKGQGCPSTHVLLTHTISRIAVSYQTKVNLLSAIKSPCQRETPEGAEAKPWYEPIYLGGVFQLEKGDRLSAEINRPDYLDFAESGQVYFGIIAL
Experiment: qHTS assay to identify small molecules that stimulate Tumor Necrosis Factor-alpha (TNF-alpha) secretion (AID 651757)
Details: Human cells, HTRF 665/615 ratio; series mostly up to 92.2 µM
Text: National Center for Advancing Translational Sciences [NCATS]
NIH Chemical Genomics Center [NCGC]
National Institutes of Environmental Health Sciences [NIEHS]
National Toxicology Program [NTP]
Tumor Necrosis Factor-alpha (TNF-alpha), a secreted cytokine, plays an important role in inflammatory diseases and immune disorders. TNF-alpha, a 17 kDa cytokine, is mainly secreted by activated macrophages and monocytes in response to several inflammatory and immunological stimuli. To study the effect of environmental chemicals on TNF-alpha secretion, a homogeneous TNF-alpha assay was developed using Time Resolved fluorescence (HTRF) technology based on Time Resolved Fluorescent Resonance Energy Transfer (TR-FRET) (Leister et al., Current Chemical Genomics, 5:21-29, 2011). This assay allows measuring TNF-alpha secreted from the cells in a 1536-well plate format.
THP-1 cells were dispensed at 3000 cells/5ul/well in 1536-well white solid plates. After addition of 23 nl of compound, positive controls and DMSO only, the assay plates were incubated at 37 C for 17 hrs, followed by addition of 5 uLof mixture of cryptate labeled and XL665 labeled anti-TNF-alpha antibodies. After the assay plates were incubated at room temperature for 3 hr, the plates were measured by an EnVision plate reader.

Structure (SMILES)	Potency
C[C@@H]1CC2(OC[C@]3(C)O[C@H]23)O[C@H]2C[C@@]3(C)[C@@H]4CC[C@H]5C(C)(C)C(O[C@@H]6OC[C@@H](O)[C@H](O)[C@H]6O)CC[C@@]56C[C@@]46CC[C@]3(C)[C@@H]12 (stereo not given in full)	inactive
OCCO	inactive
O=C(O)CNC(=O)c1ccc(CO)o1	inactive
NC=O	inactive
O=[N+]([O-])c1cccc(Cl)c1	inactive
O=C(O)c1ccc(Cl)cc1Cl	inactive
Nc1ccccc1S(=O)(=O)O	inactive
COC(=O)CCC(=O)OC	inactive
CCCC(Cl)CCCC(Cl)CCC(Cl)CCC(Cl)CCC(Cl)CCCC(Cl)CCC (stereo not given)	inactive
CCCCC(CC)C(=O)O (stereo not given)	inactive
Cc1ccc2oc(=O)ccc2c1	inactive
NS(=O)(=O)O	inactive
Cc1ccc(C)cc1	inactive
NC(N)=S	inactive
Nc1cccc([N+](=O)[O-])c1	inactive
Nc1nc2ccccc2[nH]1	inactive
Cc1ccc(C(=O)O)cc1	inactive
C=Cc1ccc(C=C)cc1	inactive
CC(=O)c1ccc([N+](=O)[O-])cc1	inactive
CC(=O)c1nccs1	inactive

Structure (SMILES)	Potency
CCCCC(CC)COC(=O)CCCCC(=O)OCC(CC)CCCC (stereo not given)	inactive
CCCCC/C=C/C=C/C=O	inactive
CCCCCCCCCCCCC1CO1 (stereo not given)	inactive
CCC=O	inactive
Cc1cccc(C)c1[N+](=O)[O-]	inactive
CC=O	inactive
Cc1ccc(C#N)cc1	inactive
CC(C)(O)CCC(C)(C)O	inactive
O=[N+]([O-])c1cccc(C(F)(F)F)c1	inactive
Cc1cccc2sc(N)nc12	inactive
NC(=O)NC(N)=O	inactive
CC(=O)c1cc(C)oc1C	inactive
Cc1cccc(C(=O)O)c1	inactive
C1CCOC1	inactive
O=C1NC(=O)c2cc([N+](=O)[O-])ccc21	inactive
CCCC=O	inactive
Nc1cc(S(=O)(=O)O)ccc1O	inactive
C[C@@H]1CC2(OC3C[C@@]4(C)C5=CC[C@H]6C(C)(C)C(O[C@@H]7OC[C@@H](O)[C@H](O)[C@H]7O)CC[C@@]67C[C@@]57CC[C@]4(C)C31)OC(O)C1(C)OC21 (stereo not given in full)	inactive
C=CC(=O)NC(C)C	inactive
CC(C)c1ccccc1	inactive
